# Measurements from PMC7862700, “An all-to-all approach to the identification of sequence-specific readers for epigenetic DNA modifications on cytosine”.
# Legend:
# Experiment in all cases: DAPPL (digital affinity profiling via proximity ligation, sequencing); 10 mM Tris-HCl pH 7.5, 50 mM NaCl, 1 mM DTT, 4% glycerol, room temperature, 30 min; GST-TFs on glutathione beads, 16-mer random dsDNA library, 0.1% formaldehyde crosslink after washing; high values mean tight binding
# FLI1 = target: T1, FLI1 (Homo sapiens, UniProt Q01543 1-452); details: protein: recombinant; tags: N-terminal GST; dsDNA, one strand shown
# T1 sequence: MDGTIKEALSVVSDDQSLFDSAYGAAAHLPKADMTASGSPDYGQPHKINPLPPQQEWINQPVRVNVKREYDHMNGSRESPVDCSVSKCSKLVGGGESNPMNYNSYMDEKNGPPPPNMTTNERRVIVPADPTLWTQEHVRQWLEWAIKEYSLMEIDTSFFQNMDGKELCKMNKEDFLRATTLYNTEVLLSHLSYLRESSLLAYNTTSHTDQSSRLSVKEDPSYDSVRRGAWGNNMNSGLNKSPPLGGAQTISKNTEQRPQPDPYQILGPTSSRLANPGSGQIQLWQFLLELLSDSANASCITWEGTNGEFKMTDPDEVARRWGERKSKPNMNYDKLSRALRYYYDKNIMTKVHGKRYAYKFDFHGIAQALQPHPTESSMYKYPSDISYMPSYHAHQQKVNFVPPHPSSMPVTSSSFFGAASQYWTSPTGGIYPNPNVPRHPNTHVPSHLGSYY
# How it was run: (§1)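 A tag-only sample was pooled with DNA-barcoded human transcription factors that had been expressed in yeast as GST fusions and captured on glutathione beads. The pools were incubated for 30 min at room temperature with 200 nmole of a random double-stranded 16-mer DNA library in Tris/NaCl/DTT/glycerol buffer, then washed, crosslinked with 0.1% formaldehyde, proximity-ligated (BsaI/T4 ligase, 1 h, 37 °C), PCR-amplified and sequenced on an Illumina NextSeq500. Binding signal is each hexamer's read frequency for a factor divided by its frequency for the tag-only sample.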
# ELK1 = target: T2, ELK1 (Homo sapiens, UniProt P19419 1-428); details: protein: recombinant; tags: N-terminal GST; dsDNA, one strand shown
# T2 sequence: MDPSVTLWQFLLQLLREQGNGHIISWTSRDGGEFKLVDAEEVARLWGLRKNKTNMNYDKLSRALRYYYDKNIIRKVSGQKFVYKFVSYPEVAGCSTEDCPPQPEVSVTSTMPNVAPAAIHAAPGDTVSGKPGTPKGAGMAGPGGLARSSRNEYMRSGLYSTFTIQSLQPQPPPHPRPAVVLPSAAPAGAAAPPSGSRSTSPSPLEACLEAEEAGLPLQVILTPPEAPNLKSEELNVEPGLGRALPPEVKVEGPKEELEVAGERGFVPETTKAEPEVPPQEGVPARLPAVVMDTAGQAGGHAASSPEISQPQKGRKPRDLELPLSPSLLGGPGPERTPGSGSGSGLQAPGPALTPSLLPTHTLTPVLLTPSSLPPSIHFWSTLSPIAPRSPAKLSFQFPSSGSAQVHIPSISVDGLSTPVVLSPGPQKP
# How it was run: as §1
# GABPA = target: T3, GABPA (Homo sapiens, UniProt Q06546 1-454); details: protein: recombinant; tags: N-terminal GST; dsDNA, one strand shown
# T3 sequence: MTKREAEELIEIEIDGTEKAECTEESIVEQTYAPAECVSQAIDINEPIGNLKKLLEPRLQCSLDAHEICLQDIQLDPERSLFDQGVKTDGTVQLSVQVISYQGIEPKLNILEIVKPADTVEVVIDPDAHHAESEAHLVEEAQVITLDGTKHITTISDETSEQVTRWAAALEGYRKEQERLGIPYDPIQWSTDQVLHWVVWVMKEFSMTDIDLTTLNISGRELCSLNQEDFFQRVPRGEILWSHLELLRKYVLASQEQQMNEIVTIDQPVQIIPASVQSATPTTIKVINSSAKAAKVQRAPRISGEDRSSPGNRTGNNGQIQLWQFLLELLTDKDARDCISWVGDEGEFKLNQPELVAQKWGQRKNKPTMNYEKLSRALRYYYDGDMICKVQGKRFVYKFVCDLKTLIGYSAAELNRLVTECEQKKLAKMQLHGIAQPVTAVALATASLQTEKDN
# How it was run: as §1
# ERG = target: T4, ERG (Homo sapiens, UniProt P11308 1-479); details: protein: recombinant; tags: N-terminal GST; dsDNA, one strand shown
# T4 sequence: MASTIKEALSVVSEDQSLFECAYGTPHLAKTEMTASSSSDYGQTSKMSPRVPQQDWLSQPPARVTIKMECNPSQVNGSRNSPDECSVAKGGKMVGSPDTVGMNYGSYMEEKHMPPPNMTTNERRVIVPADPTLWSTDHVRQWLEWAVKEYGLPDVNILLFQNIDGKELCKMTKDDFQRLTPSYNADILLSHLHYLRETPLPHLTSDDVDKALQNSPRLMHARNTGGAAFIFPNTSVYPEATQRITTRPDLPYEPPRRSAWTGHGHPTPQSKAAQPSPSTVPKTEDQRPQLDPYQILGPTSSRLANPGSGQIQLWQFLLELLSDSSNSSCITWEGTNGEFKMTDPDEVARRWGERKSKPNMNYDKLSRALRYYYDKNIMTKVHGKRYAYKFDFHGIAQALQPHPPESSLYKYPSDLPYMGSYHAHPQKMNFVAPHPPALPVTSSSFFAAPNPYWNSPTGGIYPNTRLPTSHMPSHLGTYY
# How it was run: as §1
# ELF1 = ELF1 (Homo sapiens, UniProt P32519 1-619); details: protein: recombinant; tags: N-terminal GST; dsDNA, one strand shown
# How it was run: as §1
# EHF = target: T5, EHF (Homo sapiens, UniProt Q9NZC4 1-300); details: protein: recombinant; tags: N-terminal GST; dsDNA, one strand shown
# T5 sequence: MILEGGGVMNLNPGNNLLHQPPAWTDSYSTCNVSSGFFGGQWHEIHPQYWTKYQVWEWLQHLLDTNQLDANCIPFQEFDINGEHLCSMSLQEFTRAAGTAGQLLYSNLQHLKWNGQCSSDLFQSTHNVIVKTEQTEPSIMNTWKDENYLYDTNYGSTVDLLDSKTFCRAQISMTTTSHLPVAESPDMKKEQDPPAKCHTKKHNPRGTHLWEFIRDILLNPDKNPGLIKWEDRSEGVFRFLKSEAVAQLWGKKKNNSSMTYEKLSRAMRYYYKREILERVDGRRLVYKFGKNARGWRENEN
# How it was run: as §1
# SPI1 = SPI1 (Homo sapiens, UniProt P17947 1-270); details: protein: recombinant; tags: N-terminal GST; dsDNA, one strand shown
# How it was run: as §1
# SPIB = SPIB (Homo sapiens, UniProt Q01892 1-262); details: protein: recombinant; tags: N-terminal GST; dsDNA, one strand shown
# How it was run: as §1
# ELK3 = target: T6, ELK3 (Homo sapiens, UniProt P41970 1-407); details: protein: recombinant; tags: N-terminal GST; dsDNA, one strand shown
# T6 sequence: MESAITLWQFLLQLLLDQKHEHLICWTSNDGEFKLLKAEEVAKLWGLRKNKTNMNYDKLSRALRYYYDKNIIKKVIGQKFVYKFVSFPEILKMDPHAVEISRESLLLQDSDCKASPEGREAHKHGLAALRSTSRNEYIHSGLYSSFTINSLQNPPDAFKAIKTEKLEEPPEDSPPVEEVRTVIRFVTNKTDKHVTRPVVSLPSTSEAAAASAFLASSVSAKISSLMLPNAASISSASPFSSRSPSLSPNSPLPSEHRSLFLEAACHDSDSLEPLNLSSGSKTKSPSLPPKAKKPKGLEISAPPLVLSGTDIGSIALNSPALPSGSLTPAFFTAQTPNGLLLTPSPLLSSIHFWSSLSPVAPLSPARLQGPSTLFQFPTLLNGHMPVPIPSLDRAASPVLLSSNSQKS
# How it was run: as §1
# FEV = target: T7, FEV (Homo sapiens, UniProt Q99581 1-238); details: protein: recombinant; tags: N-terminal GST; dsDNA, one strand shown
# T7 sequence: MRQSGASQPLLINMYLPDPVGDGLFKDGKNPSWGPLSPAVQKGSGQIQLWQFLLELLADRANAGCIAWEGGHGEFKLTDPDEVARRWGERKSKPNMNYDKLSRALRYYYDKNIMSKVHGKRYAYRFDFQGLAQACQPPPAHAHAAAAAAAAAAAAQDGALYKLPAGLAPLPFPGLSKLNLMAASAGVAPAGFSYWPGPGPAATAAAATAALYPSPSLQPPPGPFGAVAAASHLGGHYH
# How it was run: as §1
# ETV5 = ETV5 (Homo sapiens, UniProt P41161 1-510); details: protein: recombinant; tags: N-terminal GST; dsDNA, one strand shown
# How it was run: as §1
# HSF1 = HSF1 (Homo sapiens, UniProt Q00613 1-529); details: protein: recombinant; tags: N-terminal GST; chain copies: 3; dsDNA, one strand shown
# How it was run: as §1
# SPIC = target: T8, SPIC (Homo sapiens, UniProt Q8N5J4 1-248); details: protein: recombinant; tags: N-terminal GST; dsDNA, one strand shown
# T8 sequence: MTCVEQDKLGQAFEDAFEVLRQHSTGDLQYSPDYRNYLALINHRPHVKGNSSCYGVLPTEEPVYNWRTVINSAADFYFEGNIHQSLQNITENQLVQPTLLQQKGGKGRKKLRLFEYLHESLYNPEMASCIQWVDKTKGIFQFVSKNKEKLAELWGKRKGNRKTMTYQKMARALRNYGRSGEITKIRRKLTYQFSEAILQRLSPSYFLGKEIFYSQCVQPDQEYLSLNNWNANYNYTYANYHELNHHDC
# How it was run: as §1
# ELF4 = ELF4 (Homo sapiens, UniProt Q99607 1-663); details: protein: recombinant; tags: N-terminal GST; dsDNA, one strand shown
# How it was run: as §1
# ELK4 = target: T9, ELK4 (Homo sapiens, UniProt P28324-2 1-405); details: protein: recombinant; tags: N-terminal GST; dsDNA, one strand shown
# T9 sequence: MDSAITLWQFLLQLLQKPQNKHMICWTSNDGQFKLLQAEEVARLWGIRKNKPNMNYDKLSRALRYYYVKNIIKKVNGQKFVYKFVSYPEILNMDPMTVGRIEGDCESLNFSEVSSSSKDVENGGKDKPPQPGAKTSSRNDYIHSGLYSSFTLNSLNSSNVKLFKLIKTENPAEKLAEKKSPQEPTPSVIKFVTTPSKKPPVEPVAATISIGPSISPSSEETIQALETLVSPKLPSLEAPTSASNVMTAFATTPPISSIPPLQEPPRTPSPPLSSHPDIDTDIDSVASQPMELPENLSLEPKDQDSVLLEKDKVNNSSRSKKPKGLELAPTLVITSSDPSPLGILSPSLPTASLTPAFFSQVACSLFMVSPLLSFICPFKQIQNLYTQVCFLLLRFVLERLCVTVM
# How it was run: as §1
# ETV2 = target: T10, ETV2 (Homo sapiens, UniProt O00321 1-342); details: protein: recombinant; tags: N-terminal GST; dsDNA, one strand shown
# T10 sequence: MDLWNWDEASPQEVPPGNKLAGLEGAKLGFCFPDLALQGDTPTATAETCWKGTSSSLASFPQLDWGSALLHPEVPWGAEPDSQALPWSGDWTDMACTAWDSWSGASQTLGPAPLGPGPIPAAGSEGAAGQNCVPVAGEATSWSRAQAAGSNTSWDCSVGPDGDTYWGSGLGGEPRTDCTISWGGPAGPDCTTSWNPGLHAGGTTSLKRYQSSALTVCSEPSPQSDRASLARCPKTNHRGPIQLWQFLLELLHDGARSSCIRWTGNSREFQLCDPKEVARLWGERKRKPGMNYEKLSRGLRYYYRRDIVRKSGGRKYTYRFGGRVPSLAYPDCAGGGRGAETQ
# How it was run: as §1
# ELF3 = target: T11, ELF3 (Homo sapiens, UniProt P78545 1-371); details: protein: recombinant; tags: N-terminal GST; dsDNA, one strand shown
# T11 sequence: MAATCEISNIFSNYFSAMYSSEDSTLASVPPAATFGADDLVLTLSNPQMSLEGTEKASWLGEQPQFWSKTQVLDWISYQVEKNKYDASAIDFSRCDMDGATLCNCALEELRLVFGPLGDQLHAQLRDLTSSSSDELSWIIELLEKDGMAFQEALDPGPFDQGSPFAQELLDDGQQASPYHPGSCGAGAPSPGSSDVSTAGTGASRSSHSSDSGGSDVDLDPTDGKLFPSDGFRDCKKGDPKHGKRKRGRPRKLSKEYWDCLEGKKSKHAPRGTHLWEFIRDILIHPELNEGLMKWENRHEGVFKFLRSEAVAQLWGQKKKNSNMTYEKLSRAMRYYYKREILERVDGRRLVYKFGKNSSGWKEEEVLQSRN
# How it was run: as §1
# CRX = CRX (Homo sapiens, UniProt O43186 1-299); details: protein: recombinant; tags: N-terminal GST; dsDNA, one strand shown
# How it was run: as §1
# ETV1 = ETV1 (Homo sapiens, UniProt P50549 1-477); details: protein: recombinant; tags: N-terminal GST; dsDNA, one strand shown
# How it was run: as §1
# Sequence of ETV5 (P41161 whole entry): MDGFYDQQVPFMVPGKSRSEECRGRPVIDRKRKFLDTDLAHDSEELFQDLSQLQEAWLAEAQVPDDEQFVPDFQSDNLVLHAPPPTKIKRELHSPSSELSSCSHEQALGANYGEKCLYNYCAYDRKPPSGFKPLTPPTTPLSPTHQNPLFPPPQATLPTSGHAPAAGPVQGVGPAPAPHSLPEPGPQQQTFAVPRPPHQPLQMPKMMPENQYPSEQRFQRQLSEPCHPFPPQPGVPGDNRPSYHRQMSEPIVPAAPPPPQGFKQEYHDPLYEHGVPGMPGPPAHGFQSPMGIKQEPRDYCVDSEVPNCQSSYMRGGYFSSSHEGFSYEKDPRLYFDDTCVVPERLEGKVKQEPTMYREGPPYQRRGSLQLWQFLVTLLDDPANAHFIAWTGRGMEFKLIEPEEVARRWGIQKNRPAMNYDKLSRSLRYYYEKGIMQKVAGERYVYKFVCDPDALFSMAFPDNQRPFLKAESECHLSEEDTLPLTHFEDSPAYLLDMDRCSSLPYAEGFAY
# Sequence of ELF4 (Q99607 whole entry): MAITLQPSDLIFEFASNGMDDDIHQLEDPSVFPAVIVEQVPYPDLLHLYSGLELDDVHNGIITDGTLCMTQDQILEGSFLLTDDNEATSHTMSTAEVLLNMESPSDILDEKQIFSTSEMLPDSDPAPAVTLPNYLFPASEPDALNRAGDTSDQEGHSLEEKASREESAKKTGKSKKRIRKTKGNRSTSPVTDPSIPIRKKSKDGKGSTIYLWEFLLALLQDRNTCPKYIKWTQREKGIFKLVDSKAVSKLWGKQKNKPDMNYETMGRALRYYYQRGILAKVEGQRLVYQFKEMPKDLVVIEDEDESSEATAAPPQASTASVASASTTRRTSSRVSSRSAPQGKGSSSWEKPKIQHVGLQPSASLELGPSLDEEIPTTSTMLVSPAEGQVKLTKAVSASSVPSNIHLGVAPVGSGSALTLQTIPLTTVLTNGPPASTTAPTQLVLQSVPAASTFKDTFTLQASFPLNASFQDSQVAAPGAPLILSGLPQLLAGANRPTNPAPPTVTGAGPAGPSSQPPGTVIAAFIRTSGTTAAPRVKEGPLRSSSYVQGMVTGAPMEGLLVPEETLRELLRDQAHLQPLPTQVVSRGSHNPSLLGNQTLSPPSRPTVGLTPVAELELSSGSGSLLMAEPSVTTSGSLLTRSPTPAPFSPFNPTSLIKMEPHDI
# Sequence of ELF1 (P32519 whole entry): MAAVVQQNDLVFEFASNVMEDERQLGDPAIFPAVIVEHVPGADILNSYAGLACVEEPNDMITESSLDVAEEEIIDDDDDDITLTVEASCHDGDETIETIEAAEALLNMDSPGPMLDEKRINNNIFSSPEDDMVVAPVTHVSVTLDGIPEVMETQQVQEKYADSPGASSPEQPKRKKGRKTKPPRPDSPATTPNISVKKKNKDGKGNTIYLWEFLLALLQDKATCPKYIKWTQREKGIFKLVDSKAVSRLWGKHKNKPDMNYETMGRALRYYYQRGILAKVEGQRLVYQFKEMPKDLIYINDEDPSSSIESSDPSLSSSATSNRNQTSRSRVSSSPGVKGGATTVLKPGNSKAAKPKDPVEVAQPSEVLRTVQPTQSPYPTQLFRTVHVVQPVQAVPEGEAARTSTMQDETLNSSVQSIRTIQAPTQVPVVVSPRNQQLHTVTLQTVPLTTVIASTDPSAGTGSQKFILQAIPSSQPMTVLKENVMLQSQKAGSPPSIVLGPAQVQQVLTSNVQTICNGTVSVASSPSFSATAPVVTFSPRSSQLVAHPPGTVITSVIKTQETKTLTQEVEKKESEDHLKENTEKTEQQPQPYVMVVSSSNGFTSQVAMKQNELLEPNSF
# Sequence of ETV1 (P50549 whole entry): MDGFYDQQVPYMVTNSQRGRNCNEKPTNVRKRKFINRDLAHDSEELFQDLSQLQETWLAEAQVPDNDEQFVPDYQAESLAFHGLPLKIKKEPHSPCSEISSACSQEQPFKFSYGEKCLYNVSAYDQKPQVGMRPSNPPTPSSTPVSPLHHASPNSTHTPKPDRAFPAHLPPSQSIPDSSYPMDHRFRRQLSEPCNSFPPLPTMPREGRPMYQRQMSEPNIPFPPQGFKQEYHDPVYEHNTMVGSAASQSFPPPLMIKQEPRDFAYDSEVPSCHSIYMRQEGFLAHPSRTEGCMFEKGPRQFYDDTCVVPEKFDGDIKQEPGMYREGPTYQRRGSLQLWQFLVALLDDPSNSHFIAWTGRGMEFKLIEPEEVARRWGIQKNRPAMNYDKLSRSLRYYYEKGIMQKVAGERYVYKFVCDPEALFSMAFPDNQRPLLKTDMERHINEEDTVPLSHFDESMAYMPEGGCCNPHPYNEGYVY
# Sequence of HSF1 (Q00613 whole entry): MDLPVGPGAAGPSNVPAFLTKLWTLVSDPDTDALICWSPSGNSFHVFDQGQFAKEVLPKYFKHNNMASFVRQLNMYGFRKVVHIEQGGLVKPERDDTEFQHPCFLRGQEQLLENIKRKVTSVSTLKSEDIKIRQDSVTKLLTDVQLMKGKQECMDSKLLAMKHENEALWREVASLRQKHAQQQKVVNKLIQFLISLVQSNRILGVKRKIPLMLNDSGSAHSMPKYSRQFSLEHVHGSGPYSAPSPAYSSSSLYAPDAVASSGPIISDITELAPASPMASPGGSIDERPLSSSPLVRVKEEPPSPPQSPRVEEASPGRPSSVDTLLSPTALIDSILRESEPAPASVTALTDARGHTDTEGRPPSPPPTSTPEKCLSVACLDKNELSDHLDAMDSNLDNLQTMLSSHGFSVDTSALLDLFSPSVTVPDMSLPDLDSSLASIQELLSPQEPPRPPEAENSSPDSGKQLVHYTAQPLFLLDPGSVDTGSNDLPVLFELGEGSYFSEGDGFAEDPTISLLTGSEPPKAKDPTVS
# Sequence of CRX (O43186 whole entry): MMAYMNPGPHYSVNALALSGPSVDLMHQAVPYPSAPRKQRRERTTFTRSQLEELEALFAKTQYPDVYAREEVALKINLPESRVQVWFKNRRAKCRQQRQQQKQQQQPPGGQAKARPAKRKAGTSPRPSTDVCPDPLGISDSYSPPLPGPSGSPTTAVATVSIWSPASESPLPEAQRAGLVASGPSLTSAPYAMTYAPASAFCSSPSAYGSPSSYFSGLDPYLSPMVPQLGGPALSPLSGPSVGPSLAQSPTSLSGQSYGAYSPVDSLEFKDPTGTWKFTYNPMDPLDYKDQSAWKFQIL
# Sequence of SPIB (Q01892 whole entry): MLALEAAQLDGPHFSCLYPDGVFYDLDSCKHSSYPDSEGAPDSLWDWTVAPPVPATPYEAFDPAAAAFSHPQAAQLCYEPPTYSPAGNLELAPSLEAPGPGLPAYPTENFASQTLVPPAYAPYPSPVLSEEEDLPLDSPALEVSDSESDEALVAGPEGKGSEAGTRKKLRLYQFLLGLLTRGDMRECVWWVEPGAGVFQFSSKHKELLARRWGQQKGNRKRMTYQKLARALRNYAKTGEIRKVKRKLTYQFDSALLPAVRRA
sequence,measurement,setting,value
CGTCTT,binding signal,FLI1,"1.46 fold enrichment (6-mer frequency, TF over GST control)"
same,binding signal,ELK1,"1.43 fold enrichment (6-mer frequency, TF over GST control)"
same,binding signal,GABPA,"1.33 fold enrichment (6-mer frequency, TF over GST control)"
same,binding signal,ERG,"1.37 fold enrichment (6-mer frequency, TF over GST control)"
same,binding signal,ELF1,"1.35 fold enrichment (6-mer frequency, TF over GST control)"
same,binding signal,EHF,"1.41 fold enrichment (6-mer frequency, TF over GST control)"
same,binding signal,SPI1,"1.45 fold enrichment (6-mer frequency, TF over GST control)"
same,binding signal,SPIB,"1.5 fold enrichment (6-mer frequency, TF over GST control)"
same,binding signal,ELK3,"1.28 fold enrichment (6-mer frequency, TF over GST control)"
same,binding signal,FEV,"1.33 fold enrichment (6-mer frequency, TF over GST control)"
same,binding signal,ETV5,"1.37 fold enrichment (6-mer frequency, TF over GST control)"
same,binding signal,HSF1,"1.31 fold enrichment (6-mer frequency, TF over GST control)"
same,binding signal,SPIC,"1.38 fold enrichment (6-mer frequency, TF over GST control)"
same,binding signal,ELF4,"1.38 fold enrichment (6-mer frequency, TF over GST control)"
same,binding signal,ELK4,"1.21 fold enrichment (6-mer frequency, TF over GST control)"
same,binding signal,ETV2,"1.29 fold enrichment (6-mer frequency, TF over GST control)"
same,binding signal,ELF3,"1.56 fold enrichment (6-mer frequency, TF over GST control)"
same,binding signal,CRX,"1.5 fold enrichment (6-mer frequency, TF over GST control)"
same,binding signal,ETV1,"1.48 fold enrichment (6-mer frequency, TF over GST control)"
